# Data reported in the supplement of paper PMC6555819.
# Assays:
# Assay in all cases: PBM binding z-score (relative to random genomic background probes); higher = stronger binding; sequences stand for … in GC…GCGATTGACAGCGTAGAATGAAGG
# [1] = test system: PPARg:RXRa DBDmut IVT, anti-RXR (DBD mutation: RXRa K156A/R161A, NR concentration 270 nM, RXRa partner concentration 90 nM)
# Summary of the method: (§1)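 Scanned fluorescence from custom Agilent 4×180K protein-binding microarrays was regression-normalized. Binding z-scores use random background probes as reference. Ligand-free nuclear receptor dimers were incubated on the arrays for 1 h and detected with antibodies against each partner (one per run).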
# [2] = test system: PPARg:RXRa IVT, anti-PPARg (NR concentration 270 nM, RXRa partner concentration 90 nM)
# Summary of the method: as §1
# [3] = test system: PPARg DBDmut:RXRa IVT, anti-PPARg (DBD mutation: PPARg1 K132A/R137A, NR concentration 270 nM, RXRa partner concentration 90 nM)
# Summary of the method: as §1
# [4] = test system: PPARg DBDmut IVT, anti-PPARg (DBD mutation: PPARg1 K132A/R137A, NR concentration 270 nM)
# Summary of the method: as §1
# [5] = test system: PPARg homodimer (NR concentration 180 nM)
# Summary of the method: as §1
# [6] = test system: PXR:RXRa (NR concentration 270 nM, RXRa partner concentration 90 nM)
# Summary of the method: as §1
# [7] = test system: PXR homodimer (NR concentration 270 nM)
# Summary of the method: as §1
# [8] = test system: RARa:RXR (NR concentration 270 nM, RXRa partner concentration 90 nM)
# Summary of the method: as §1
# [9] = test system: RARa homodimer (NR concentration 270 nM)
# Summary of the method: as §1
# [10] = test system: RARb:RXRa (NR concentration 270 nM, RXRa partner concentration 90 nM)
# Summary of the method: as §1
# [11] = test system: RARb homodimer (NR concentration 270 nM)
# Summary of the method: as §1
# [12] = test system: RARg:RXRa (NR concentration 270 nM, RXRa partner concentration 90 nM)
# Summary of the method: as §1
# [13] = test system: RARg homodimer (NR concentration 270 nM)
# Summary of the method: as §1
# [14] = test system: RXRa DBDmut IVT, anti-RXR (DBD mutation: RXRa K156A/R161A, NR concentration 90 nM)
# Summary of the method: as §1
# [15] = test system: RXRa homodimer (NR concentration 180 nM)
# Summary of the method: as §1
# [16] = test system: THRa:RXRa (NR concentration 90 nM, RXRa partner concentration 90 nM)
# Summary of the method: as §1
# [17] = test system: THRa homodimer (NR concentration 90 nM)
# Summary of the method: as §1
# [18] = test system: VDR homodimer (NR concentration 270 nM)
# Summary of the method: as §1
Sequence,PBM binding z-score [1],PBM binding z-score [2],PBM binding z-score [3],PBM binding z-score [4],PBM binding z-score [5],PBM binding z-score [6],PBM binding z-score [7],PBM binding z-score [8],PBM binding z-score [9],PBM binding z-score [10],PBM binding z-score [11],PBM binding z-score [12],PBM binding z-score [13],PBM binding z-score [14],PBM binding z-score [15],PBM binding z-score [16],PBM binding z-score [17],PBM binding z-score [18]
CGTCCAATGTCAGCAGGTCAGTGAAAGCGACGTG,0.4,0.811,-0.067,-0.189,1.33,0.416,-0.258,1.17,0.0652,2.6,2.76,2.04,2.59,0.442,0.9,1.31,0.239,0.584
CGTCCGAGGTCAGCAGGTCAGTGAAAGCGACGTG,3.37,4.16,0.747,0.472,4.76,4.43,0.531,5.55,1.59,5.15,4.89,6.81,7.31,2.99,6.26,4.09,2.53,2.44
CCTACTGGGCCATTCAGAAGTCATTGATCATATG,4.43,3.36,-0.17,-0.487,0.0197,-0.557,-0.689,-0.413,0.126,0.115,-0.105,0.0962,0.226,-0.00725,-0.479,-0.404,-0.643,-0.285
TCTATTTGTTGAAGGGCAACCGACGAGTCCGTTT,2.54,1.08,1.34,1.56,1.38,1,1.16,0.596,2.02,1.68,1.57,0.705,1.07,1.55,0.578,0.482,0.62,1.92
ACTAGCAGCCCAAGGGTCACTCAAGATTAGTCCG,-0.509,1.13,-0.437,-0.614,1.34,2.97,0.208,3.58,0.48,3.27,3.74,3.55,3.23,0.283,3.67,2.45,0.307,0.863
CCGAGTAGGTTATGGGGCACTCAGGCAACGGTGA,3.14,3.7,-0.555,-0.9,0.446,-0.0743,-0.0972,0.214,-0.134,1.15,0.946,0.475,0.553,-0.264,0.805,0.385,0.0948,0.0125
TAGCCTAGGTCAGCTCGGGCCAGTATACGCTATA,1.01,1.73,-1.19,-1.03,0.105,1.77,-0.949,1.39,-0.994,3.65,2.59,3.06,4.25,-0.297,1.54,4.27,0.31,-0.788
TCGAGTAGGTTGGTCGGGGCATTCAGCCAACATA,0.51,-0.219,-0.384,-1.1,-0.0818,0.102,-0.155,0.0862,-0.932,0.117,0.0867,-0.467,-0.483,-0.0758,-0.429,0.33,0.0385,0.0879
TGAATGAGGTTATAAGATCAGGGGACGTTGCAAA,1.5,1.82,0.706,0.291,0.361,0.901,0.3,1.58,0.169,1.43,0.854,1.51,0.975,1.3,2.02,2.1,0.619,1.21
CGCACTAGGTCAAGGACAGTGAATCTCCGCACGC,8.02,7.89,1.21,0.566,1.2,1.15,0.0235,1.92,0.00773,3.92,3.34,3.82,4.48,1.72,2.63,3.03,2.15,0.387
CTGCCAAGGTGAACAAGGTCGTTGATTACTATTC,2.22,2.18,-0.417,-1,0.571,2.35,1.73,1.9,-0.469,2.08,2,1.66,1.29,1.04,1.58,3.07,1.67,1.56
CCGACTGGGGCAGGAAGGTTACCATACCATCCGG,1.39,2.05,-0.739,-1.79,0.462,-0.00877,-0.202,0.286,-0.388,0.913,1.15,0.592,0.687,-1.31,0.585,0.142,-0.486,-0.24
AGAATGAGGTTACCAAAGATCAGGGAAACGCTTG,3.53,3.38,1.26,1.04,1.16,1.38,0.241,2.16,-0.326,2.03,0.765,2.19,1.68,1.25,2.57,3.04,0.9,0.1
ATCTCTAGGTAAGACTCAGTTCAGTGAGGAACGC,1.94,1.26,0.558,0.604,0.314,0.836,1.56,0.193,0.359,0.376,0.438,0.383,0.447,0.293,0.124,0.714,0.481,1.3
ATCTCTAGGTAAAAGTCCAGTGAATCCCGAGGAT,2.07,1.54,0.922,0.924,0.148,-0.1,0.357,-0.148,0.615,0.582,-0.174,0.275,0.393,-0.403,-0.00664,0.296,0.175,0.187
ATACCAAGGCGATCGTGAGGTCGTTGATACTAAC,-0.138,-0.0368,-0.877,-0.313,-0.138,1.3,0.728,1.12,0.128,0.341,0.905,0.636,0.0519,0.303,0.794,2.26,1.5,1.85
CCTACTGGGCCAAACAGGTCATTGATGCCGATAA,4.31,3.92,0.0161,-0.301,1.42,1.37,0.801,1.71,0.102,1.68,2.13,1.56,1.36,0.175,1.38,1.39,0.0902,1.53
ATCGAAAGGTCGTGAGGTTAGTATACAGAAAGGC,0.453,2.21,1.19,1.52,2.32,3.74,0.823,4.8,1.16,3.99,3.14,4.88,4.09,1.9,5.43,3.2,1.07,1.84
ATCCCTAGGTAAAAGTTCAGTGAATCCCGAGGAT,-0.636,1.17,-0.0921,0.662,0.927,1.97,1.19,1.18,0.513,2.16,2.41,1.53,1.73,0.406,1.39,1.13,0.117,1.71
GCGCGGAGGACAAGGTCAGAGCTTTGTCCGTAGA,-0.241,0.514,-1.67,-1.56,0.0737,1.5,-0.325,2.13,-1.01,3.4,2.99,3.09,3.32,0.639,2.43,2.89,1.33,0.885
CCGAATAGGTTATGGGGCATTCAGGCAACGGTGA,1.26,1.71,-0.226,-0.668,0.678,0.141,-0.0555,0.892,0.0562,1.27,1.11,1.06,0.917,0.132,1.31,0.696,-0.0047,-0.175
CCTGCTAGGTGAATGGTCAGCTAAAGCAGCTCGC,3.48,2.62,-0.739,-1.37,-0.377,-0.698,-0.722,-0.44,-1.03,1,0.445,0.0358,0.301,-0.37,-0.237,0.283,-0.317,-0.841
TCGATTAGGTTACCAATGGGGCATTCAGCTTTCT,2.52,1.4,0.217,0.237,0.366,0.467,-0.59,0.557,-0.505,1.44,1.09,1.39,0.551,1.2,0.573,0.894,0.0109,-0.327
TCATATAGGTAAAAGGGGAAAGTCGGTGTGGTAA,4.82,3.69,1.31,1.21,1.73,0.624,0.862,1.17,2.27,0.958,0.789,0.447,0.236,1.95,1.19,0.512,0.383,0.386
ATCTCTATGTAAGACTCAGTTCAGTGAAGAACGC,-0.194,-0.197,0.298,1.3,0.674,0.52,1.01,0.0686,0.753,0.0321,0.277,-0.035,0.0537,0.294,-0.183,0.172,0.339,1.16
GATACAGGGTCAAGGCCAGAGCACGCGTATTGAT,2.49,4.08,0.585,0.0811,2.41,3.86,0.352,4.64,0.569,4.5,3.82,5.4,4.9,2.27,5.45,3.6,1.34,1.92
TCTAGTTGGTCACGGAGATCACACACGACGGGTA,2.55,2.3,0.815,0.952,0.853,0.363,0.241,0.735,0.576,1.57,1.07,1.07,1.4,0.762,1.19,0.155,0.328,0.211
ATCTCTAGGTAACAAAGTTCAGTGAATGCCGAAC,3.03,3.03,1.17,0.837,1.24,2.36,2.09,1.61,0.834,2.4,2.76,2.04,1.99,0.878,1.36,1.56,0.601,2.02
TCTCGTAGATCAATAGAGGTTAAGAAAGTGCGCT,1.66,0.219,0.246,0.204,0.0307,3.08,0.105,1.6,0.0805,0.751,0.966,0.48,0.249,0.754,1.19,2.07,-0.641,0.163
